The values below come from PubChem BioAssay AID504850 (National Center for Advancing Translational Sciences (NCATS), 2011).

Hit rate of the full screen: of about 2,300 compounds, about 1,200 (52%) were called active. Not shown: some 34% with an inconclusive outcome. Calls follow the shape of the dose curve; as a rule, active = well fitted inhibition curve with a large enough effect; inconclusive = small, poorly fitted or top-dose-only effect, or effect the other way; inactive = no such curve, though single readings can be large or run the other way. The set was probably picked from earlier hits. Some of the results follow.
Potency is read from the fitted curve at half-maximal effect.

This assay is described as follows: Confirmation screen for delayed death inhibitors of the malarial parasite plastid, 48 hour incubation. Also: nearly all actives have a fitted effect of over 65% in size. The following applies: P. falciparum-infected erythrocytes, luciferase growth; series mostly up to 28.7 µM. The text has this: The goal of this screen is to discover new antimalarial compounds that act by inhibiting the development of the apicoplast in the malarial parasite Plasmodium falciparum. The biochemical processes that make this organelle essential for erythrocytic stage parasites are not well understood. However, antibiotics, such as azithromycin and tetracycline, which target the apicoplast translational machinery, have a potent antimalarial effect. […] We have developed a cell-based assay that measures parasite growth based on the expression of an integrated copy of a firefly luciferase reporter. To detect small molecules that cause this "delayed death phenotype, erythrocytes infected with the luciferase-expressing parasites were incubated with compounds for either one or two generations, corresponding to 48 and 96 hours, respectively. Compounds that inhibit parasite growth in the second generation, but not the first, should be enriched in antimalarials that target the apicoplast. Growth inhibition is detected by a decrease in luciferase activity. MLPCN Grant: R21 NS059500 Assay Provider: David Fidock and Eric Ekland, Columbia University Keywords: NIH Roadmap, MLPCN, MLI, MLSMR, qHTS, NCGC, qHTS, malaria, luciferase, viability
Four microliters of culture medium (RPMI 1640 with 0.5% w/v Albumax (GIBCO), 24 mM sodium bicarbonate and 10 ug/mL gentamycin) were dispensed by a Multi-drop Combi into white solid 1536-well plates (Grenier) and 23 nL compound was added by a pin tool. Four microliters of infected erythrocytes (2% hematocrit, 0.1% parasitemia final concentration) in culture medium were dispensed and the plates incubated for 48 hours at 37 C in 5% CO2. Two microliters of luciferase detection reagent was added and luminescence was detected by a ViewLux (PerkinElmer) reader.
For `COc1ccc(/C=C/C(=O)c2ccccc2)cc1Cn1nnc2ccccc21`, the Potency was 10 µM (active).

As to `O=C(CCCN1C(=O)/C(=C/c2cccs2)SC1=S)Nc1ccc(O)cc1`, the Potency was 11.2 µM (active).

Regarding `COc1cccc(CN(C)CC2CCCN(CCc3ccc(Cl)cc3)C2)c1OC` (stereo unspecified), the Potency was 10 µM (active).

On to `COc1cccc(/C=C2\SC(N3CCCC(C)C3)=NC2=O)c1OC` (stereo unspecified), for which the Potency is 12.6 µM (active).

As to `COc1ccc(S(=O)(=O)NCc2ccco2)cc1-c1nnc2c3ccccc3c(C)nn12`, the Potency was 11.2 µM (active).

For the compound `COc1ccc(-c2c(-c3cc(OC)cc(OC)c3)n(C)c3ccc(-c4ccc5[nH]ccc5c4)cc23)cc1`, the Potency is 8.91 µM (active).

Take `O=C(Nc1ccccc1SCC1CSc2nc3ccccc3c(=O)n21)c1ccccc1Cl` (stereo unspecified): the Potency was 11.2 µM (active).

For `Nc1nnnn1/N=C/C(Br)=C/c1ccccc1`, the Potency is 12.6 µM (active).

For the compound `COc1cc(/C=C/C(=O)NC(=O)c2ccccc2O)ccc1OC(C)=O`, the Potency is 10 µM (active).

For `O=C(Nc1nnc(SCc2ccc(F)cc2)s1)c1ccccn1`, the Potency is 3.55 µM (active).

As for `CCS(=O)(=O)c1nc(S(=O)(=O)c2ccc(C)cc2)c(N2CCC3(CC2)OCCO3)s1`, the Potency is 12.6 µM (active).

In the case of `Cc1c(CN2CCC(CO)(CCOc3ccccc3)CC2)[nH]c2ccc(Cl)cc12`, the Potency was 7.08 µM (active).

Regarding `O=C(CSc1nnc(NC(=O)c2ccccc2[N+](=O)[O-])s1)NCC1CCCO1` (stereo unspecified), the Potency result was “inactive”.

As to `Cc1ccc(Nc2cc(C)c3ccc(O)cc3n2)cc1C`, the Potency is 0.224 µM (active).

As to `CCC1S/C(=N/N=C/c2ccco2)N(Cc2ccccc2)C1=O` (stereo unspecified), the Potency was 14.1 µM (active).

With `CCC1=C/C(=C/c2sc3ccccc3[n+]2CC)CC(C)(C)C1`, the Potency was 5.62 µM (active).

Consider `Cc1cc(C(=O)N2CCCC(N3CCN(c4cccc(C(F)(F)F)c4)CC3)C2)c(C)o1` (stereo unspecified), for which the Potency is 12.6 µM (active).

Consider `O=[N+]([O-])c1ccc(N2CCN(c3ccccc3)CC2)nc1`, for which the Potency result is “inactive”.

`CCN(CC)c1ccc(/C=N/NC(=S)NC)c(O)c1`: the Potency was 10 µM (active).

In the case of `O=c1[nH]c(C(F)(F)F)nc2ccc3ccccc3c12`, the Potency result is “inactive”.

For the compound `C=CCNC(=O)c1onc(CSc2cccc(Cl)c2)c1C(=O)O`, the Potency result was “inactive”.

On to `CCc1ccc(-c2nc3ccc(Br)cc3c(C(=O)O)c2C)s1`, for which the Potency entry is “inactive”.

Regarding `O=C(Nc1ccncc1)c1ccc(Cl)c(S(=O)(=O)N2CCCC2)c1`, the Potency is 11.2 µM (active).

`CC(=O)O[C@H]1C(=O)[C@@]2(C)[C@H]([C@H](OC(=O)c3ccccc3)[C@]3(O)C[C@H](OC(=O)[C@H](O)[C@@H](NC(=O)c4ccccc4)c4ccccc4)C(C)=C1C3(C)C)[C@]1(OC(C)=O)CO[C@@H]1C[C@@H]2O`: the Potency is 0.501 µM (active).

For `CCc1ccccc1Nc1nc(N)nc(COC(=O)CCC(=O)c2ccc(F)cc2)n1`, the Potency was 8.91 µM (active).

Turning to `O=C(c1cccs1)N1CCC(c2nc3c(nnn3Cc3c(Cl)cccc3Cl)c(=O)[nH]2)CC1`, the Potency was 7.94 µM (active).

As to `Cc1c(OC(C)C(=O)NCC2CCC(C(=O)O)CC2)ccc2c1oc(=O)c1ccccc12` (stereo unspecified), the Potency was 14.1 µM (active).

Consider `Cc1ccc(-n2c(SCC(=O)Nc3ncc(Cl)cc3Cl)nc3ccccc32)cc1`, for which the Potency is 11.2 µM (active).

As for `CN1CCN(C(=O)CCN2C(=O)/C(=C/c3cccc(Br)c3)SC2=S)CC1`, the Potency was 11.2 µM (active).

`O=C1c2cc(F)ccc2-n2c1nc1ccccc1c2=O`: the Potency was 0.178 µM (active).

In the case of `COc1cccc(NC(=O)c2oc3ccccc3c2NC(=O)C2CC2)c1`, the Potency is 15.8 µM (active).

For `N#Cc1ccc(Oc2ccc(-c3nc4ccccc4nc3-c3ccccc3)cc2)cc1C#N`, the Potency was 11.2 µM (active).

As to `COCCCNC(=O)c1cc2cc3cc(OC)ccc3nc2o1`, the Potency was 5.01 µM (active).

For the compound `Cc1ccc[n+](CC(=O)Nc2ccc(C)c(C)c2)c1`, the Potency was 14.1 µM (active).

In the case of `Cc1ccc(-c2nn(-c3ccccc3)cc2CC(=S)N2CCOCC2)cc1`, the Potency is 14.1 µM (active).

Regarding `O=C(CSc1nnc(CNc2ccc(F)cc2)o1)c1ccccc1`, the Potency entry was “inactive”.

For `Cc1cc(C(C)(C)C)cc(C)c1CCNC(=O)c1c(C)noc1C`, the Potency was 12.6 µM (active).

Turning to `CCn1c(=O)n(CC)c2cc(N3CCCC3)c(NC(=O)c3ccc(C)cc3)cc21`, the Potency is 11.2 µM (active).

Consider `Cc1ccc(S(=O)(=O)Nc2cccc3ncccc23)s1`, for which the Potency is 5.01 µM (active).

Consider `CCOC(=O)C1CCN(C(=O)CCc2nnc3ccc(NCc4ccco4)nn23)CC1`, for which the Potency was 10 µM (active).

Turning to `CC(=O)/C=C/c1ccc2ccccc2n1`, the Potency was 12.6 µM (active).

`COc1ccc2c(C)c(CCC(=O)NC3CC3)c(=O)oc2c1C`: the Potency is 3.98 µM (active).

With `O=C(Nc1ccc(O)cc1)C1CC=CCC1` (stereo unspecified), the Potency is 7.94 µM (active).

Regarding `COc1cccc(NC(=O)c2nc(S(C)(=O)=O)ncc2Cl)c1`, the Potency result was “inactive”.

Regarding `O=C(NC1CCS(=O)(=O)C1)/C(=C\c1ccc(F)cc1)NC(=O)c1ccccc1` (stereo unspecified), the Potency was 15.8 µM (active).

On to `CCCc1nnc(NC(=O)CCC(=O)N2CCN(Cc3ccc(Cl)cc3)CC2)s1`, for which the Potency was 12.6 µM (active).

Take `COc1cccc(CN(C(=O)c2ccccc2Br)C2CCS(=O)(=O)C2)c1` (stereo unspecified): the Potency is 15.8 µM (active).

Take `COc1ccc(CN2CCN(C(=O)CCC(=O)Nc3nnc(C4CCCCC4)s3)CC2)cc1F`: the Potency was 12.6 µM (active).

Take `CCc1ccc(NC(=O)CSc2nc3n[nH]c(C)c3c(=N)n2-c2cccc(OC)c2)cc1`: the Potency was 5.62 µM (active).

Regarding `O=C(/C=C/c1ccncc1)c1ccc(NC(=O)c2ccccc2F)cc1`, the Potency was 12.6 µM (active).

On to `CCCCSc1nnc(-c2cc3c(C(F)(F)F)nn(C)c3s2)n1C`, for which the Potency is 12.6 µM (active).

Take `O=C(Cc1cccc2ccccc12)Nc1ccccc1C(=O)O`: the Potency result is “inactive”.

For `CN(CCNC(=O)c1ccc(CS(=O)(=O)c2ccc(Br)cc2)o1)CCc1ccccc1`, the Potency was 4.47 µM (active).

Consider `Cc1nn(C(C)C(=O)Nc2ccccc2Cl)c(=O)c2nn(-c3ccccc3)c(C)c12` (stereo unspecified), for which the Potency was 14.1 µM (active).

On to `CCN(C(=O)c1cc2c(=O)n3ccccc3nc2n1CCCOC)C1CCCCC1`, for which the Potency was 12.6 µM (active).

As to `COc1ccc(NC(=O)N2CCCc3cc(C)ccc32)c(OC)c1`, the Potency was 14.1 µM (active).

With `COc1ccccc1NC(=S)NCc1cccs1`, the Potency entry is “inactive”.

On to `COCCn1c(C)cc(C(=O)CSc2cc(C)c3ccc(OC)cc3n2)c1C`, for which the Potency is 12.6 µM (active).

As to `O=C(NCc1cccc(Cl)c1)C1CCC(=O)N(CC2CCCCC2)C1` (stereo unspecified), the Potency was 14.1 µM (active).

For `COc1ccc(CCNC(=O)/C(=C/c2cccnc2)NC(=O)c2ccccc2)cc1OC`, the Potency is 12.6 µM (active).

Regarding `CCCC(=O)N=C1SC2CS(=O)(=O)CC2N1c1ccc(CC)cc1` (stereo unspecified), the Potency is 7.94 µM (active).

Regarding `O=C(COc1ccc(Cl)cc1)Nc1cc(S(=O)(=O)N2CCCCC2)ccc1N1CCCCC1`, the Potency is 5.62 µM (active).

Take `CC(C)C(=O)NCCSc1c[nH]c2ccccc12`: the Potency entry is “inactive”.

`CCCc1cc(NCc2ccccn2)n2nc(C)c(-c3ccccc3)c2n1`: the Potency is 5.62 µM (active).

Consider `COc1cccc(C(=O)/C=C/c2ccc(OCC#N)c(OC)c2)c1`, for which the Potency is 10 µM (active).

Take `S=c1[nH]nc(-c2ccccn2)n1/N=C/c1ccc(-c2ccccc2Br)o1`: the Potency entry is “inactive”.

Consider `CCCCCCCNC(=O)C1(CC2CC(c3ccc(Cl)cc3)=NO2)CCN(C(=O)C2CCCC2)CC1` (stereo unspecified), for which the Potency is 14.1 µM (active).

Regarding `O=S(=O)(Nc1ccc(O)c(Sc2nc3ccccc3s2)c1)c1cccc2ccccc12`, the Potency is 15.8 µM (active).

As for `CC(=O)/C=C/c1ccccc1Oc1c(F)c(F)nc(F)c1F`, the Potency is 10 µM (active).

Consider `CC1CCCC(NC(=O)c2cc(-c3ccncc3)nc3ccccc23)C1C` (stereo unspecified), for which the Potency is 11.2 µM (active).

`Cc1ccccc1NC(=O)CCCn1nc(C)c2c(C)n(-c3ccccc3)nc2c1=O`: the Potency is 10 µM (active).

Consider `Cc1sc(NC(=O)c2c(F)cccc2F)nc1-c1ccccc1`, for which the Potency result was “inactive”.

With `CCC(=O)Nc1cccc(C(=O)/C=C/c2cc(Br)ccc2OC)c1`, the Potency was 10 µM (active).

As to `Fc1ccccc1N1CCN(c2ncnc3nc[nH]c23)CC1`, the Potency entry is “inactive”.

As for `CC1CCC/C=C/C(=O)c2c(O)cc(O)cc2CC(=O)O1` (stereo unspecified), the Potency was 7.08 µM (active).

Consider `O=C(O)CCCCCNc1nc(-c2ccccc2)nc2ccccc12`, for which the Potency is 12.6 µM (active).

As to `CS(=O)(=O)N1CCN(c2ccc(NC(=O)c3ccc([N+](=O)[O-])o3)cc2)CC1`, the Potency was 11.2 µM (active).

Regarding `Cc1cccc[n+]1CC(=O)c1ccc(NC(=O)c2ccccc2)cc1`, the Potency is 7.94 µM (active).

Consider `CCOc1ccc2c(c1)sc(N)[n+]2Cc1cc(C)cc2cccnc12`, for which the Potency is 5.62 µM (active).

Consider `CC(=O)N(C)C1=C(N2CCOCC2)C(=O)c2ccccc2C1=O`, for which the Potency is 0.631 µM (active).

Regarding `COc1ccc([C@@]2(C(C)C)ON(c3ccccc3C(F)(F)F)C2=O)cc1`, the Potency was 1.12 µM (active).

Take `COc1ccc(/C=C2\CC/C(=C\c3ccc(OC)c(OC)c3)C2=O)cc1OC`: the Potency is 15.8 µM (active).

Take `CCCc1c(CC)c(=N)c2ccccc2n1C`: the Potency was 0.282 µM (active).

In the case of `CCOc1ccccc1NC(=O)/C(C#N)=C/c1cccnc1`, the Potency is 14.1 µM (active).

As to `CC(C)n1nc(C(=O)Nc2cccc(S(=O)(=O)NCc3ccco3)c2)c2ccccc2c1=O`, the Potency was 11.2 µM (active).

Consider `COc1cc(CN2CCN(S(=O)(=O)c3ccccc3)CC2)cc(OC)c1OC`, for which the Potency is 3.16 µM (active).

Regarding `Cc1nc(-c2ccccn2)sc1C(=O)Nc1ccc(Cl)c(Cl)c1`, the Potency result is “inactive”.

For `Cc1ccc(-n2cc(CN3CCC(CO)(Cc4cccc(C(F)(F)F)c4)CC3)cn2)cc1`, the Potency was 7.94 µM (active).

Regarding `Clc1cccc(OCCCCCN2CCOCC2)c1`, the Potency result was “inactive”.

Turning to `CC(C)C[C@@H](NC(=O)[C@H](Cc1ccccc1)NC(=O)c1cnccn1)B(O)O`, the Potency is 0.178 µM (active).

Turning to `ClC(/C=N/n1cnnc1)=C/c1ccccc1`, the Potency was 14.1 µM (active).
